Data on 40 compounds can be found in PubChem BioAssay (EPA / NIEHS).

The source made the active and inactive calls. Rule for the calls: active = hit-call score of the fitted dose curve at least 0.9, where 1 is the maximum; inactive = score below 0.9.

The assay in a line: APR_HepG2_MicrotubuleCSK_1hr: Apredica 1-hour HepG2 Assay for Microtubule CSK Stabilty (AID 2282669). Particulars: HepG2 microtubule cytoskeleton imaging, actives raise or lower the signal. As to the method:
APR_HepG2_1hr is a cell-based, multiplexed-readout assay that uses HepG2, a human liver cell line, with measurements taken at 1 hour after chemical dosing in a 384-well plate.APR_HepG2_MicrotubuleCSK_1hr is one of 10 assay component(s) measured or calculated from the APR_HepG2_1hr assay. It is designed to make measurements of protein conformation, a form of conformation reporter, as detected with fluorescence intensity signals by HCS Fluorescent Imaging technology.Data from the assay component APR_HepG2_MicrotubuleCSK_1hr was analyzed into 1 assay endpoint. This assay endpoint, APR_HepG2_MicrotubuleCSK_1hr, was analyzed with bidirectional fitting relative to DMSO as the negative control and baseline of activity. Using a type of conformation reporter, measures of protein for gain or loss-of-signal activity can be used to understand the signaling at the cellular-level. Furthermore, this assay endpoint can be referred to as a primary readout, because this assay has produced multiple assay endpoints where this one serves a signaling function. To generalize the intended target to other relatable targets, this assay endpoint is annotated to the cell morphology intended target family, where the subfamily is cell conformation.
Cells were treated with dimethyl sulfoxide (DMSO) as a solvent control at a final concentration of 0.5% v/v or with compounds in DMSO with a resulting final DMSO concentration of 0.5% v/v. Compound treatment was done at concentrations of 0.39, 0.78, 1.56, 3.12, 6.24, 12.5, 25, 50, 100, and 200 uM in duplicate on each plate. Cells were treated with compounds for 1, 24, or 72 hr. Carbonyl […] m-chloro-phenylhydrazone (CCCP) and taxol were used as positive controls for mitochondrial function and cytoskeletal stability, respectively; DMSO served as the negative control for this experiment. Cells were fixed by the direct addition of 50 uL formaldehyde in Hank's Balanced Salt Solution (HBSS) to a final concentration of 3.7%. After incubation in the fixation medium for 30 min at room temperature (293-298 K), cells were rinsed twice with HBSS and treated with cell permeabilization buffer (16 uL of 0.5% Triton X-100) for 10 min at room temperature (293-298 K) before labeling. For mitochondrial membrane potential and mitochondrial measurements, pre-fixed cells were incubated with 50 uL of MitoTracker Red CMXRos (Invitrogen) at a concentration of 250 nM for 30 min before fixation. In the remaining cases, post-fixed cells were labeled by incubation with a multiplexed mixture of primary antibodies in HBSS for 60 min at room temperature (293-298 K) to detect immunoreactivity of c-Jun (1:500), phospho-histone H3 (1:100), phospho-histone H2A.x (1:200), p53 (1:400), alpha-tubulin (1:200) and Hoechst 33342 (2 ug/mL). Cells were labeled for multiplexed imaging on two separate plates: a) Hoechst 33342, MitoTracker Red, phospho-histone H3, and alpha-tubulin, and b) Hoechst 33342, phospho-histone H2A.x, and c-Jun. A final rinse with HBSS (50 uL) was performed before analysis. The primary and secondary antibodies for the proteins were phospho-histone H3 (rabbit anti-phospho-histone H3 and FITC-donkey anti-rabbit IgG), phospho-histone H2A.x (mouse anti-phospho-histone H2A.x and FITC-donkey anti-mouse IgG), c-Jun (rabbit anti-phospho-c-Jun and Cy3-donkey anti-rabbit IgG), p53 (sheep anti-p53 and Cy5-donkey anti-sheep IgG), alpha-tubulin (mouse anti-alpha-tubulin and Cy5-donkey anti-mouse IgG). These antibodies are available as the CellCiphr HepG2 assay kit (Millipore).Digital images of each well were captured using a Cellomics ArrayScan VTI (Thermo Scientific Cellomics) (0.8 NA objective, 0.63x optical coupler, and XF-93 filter set) at 20x magnification. The images were acquired using the autofocus feature of the ArrayScan instrument, which entails the following steps. First, the camera focuses on channel 1 (Hoechst 33342), where nuclei are identified. Second, a Z offset of 1 um is used for capturing mitochondria (MitoTracker Red). […]
Take `O=[N+]([O-])/N=C1\NCCN1Cc1ccc(Cl)nc1`: the call was inactive.

For `CCS(=O)(=O)c1cccnc1S(=O)(=O)NC(=O)Nc1nc(OC)cc(OC)n1`, the call was inactive.

In the case of `O=S(=O)(O)C(F)(F)C(F)(F)C(F)(F)C(F)(F)C(F)(F)C(F)(F)C(F)(F)C(F)(F)F`, the call was inactive.

With `CNC(=O)CSP(=S)(OC)OC`, the compound was classed as inactive.

`COC(=O)c1ccccc1S(=O)(=O)NC(=O)N(C)c1nc(C)nc(OC)n1`: the call was inactive.

Consider `C[C@H]1[C@H](c2ccc(Cl)cc2)SC(=O)N1C(=O)NC1CCCCC1`, for which the compound was classed as inactive.

Take `OCCOc1ccccc1`: the compound was called inactive.

For `CN1CSC(=S)N(C)C1`, the result was inactive.

Take `CCCN(CCOc1c(Cl)cc(Cl)cc1Cl)C(=O)n1ccnc1`: the call was inactive.

Regarding `O=C(O)COc1ccc(Cl)cc1Cl`, the call was inactive.

Consider `N#Cc1c(Cl)c(Cl)c(Cl)c(C#N)c1Cl`, for which the call was inactive.

With `O=C(Nc1ccccc1)Nc1cnns1`, the call was inactive.

For the compound `ClC1C(Cl)C(Cl)C(Cl)C(Cl)C1Cl` (stereo not given), the result was inactive.

Turning to `CC(C)(C)C(O)C(Oc1ccc(Cl)cc1)n1cncn1` (stereo not given), the compound was called inactive.

Consider `COC(=O)c1ccccc1CS(=O)(=O)NC(=O)Nc1nc(OC)cc(OC)n1`, for which the compound was called inactive.

With `Cc1[nH]c(=O)n(C(C)(C)C)c(=O)c1Cl`, the compound was classed as inactive.

Consider `COc1nn(CSP(=S)(OC)OC)c(=O)s1`, for which the compound was classed as inactive.

As for `COP(=O)(OC)OC=C(Cl)Cl`, the call was inactive.

With `CCOC1Oc2ccc(OS(C)(=O)=O)cc2C1(C)C` (stereo not given), the compound was called inactive.

As to `CCN(CC)C(=O)SCc1ccc(Cl)cc1`, the result was inactive.

As for `COC(=O)c1ccccc1S(=O)(=O)NC(=O)Nc1nc(C)nc(OC)n1`, the compound was called inactive.

In the case of `Clc1ccccc1-c1nnc(-c2ccccc2Cl)nn1`, the result was inactive.

On to `COc1cc(OC)nc(NC(=O)NS(=O)(=O)c2cc(NC=O)ccc2C(=O)N(C)C)n1`, for which the call was inactive.

Regarding `CC(C)N(C(=O)COc1nnc(C(F)(F)F)s1)c1ccc(F)cc1`, the compound was classed as inactive.

As to `COP(=S)(OC)Oc1ccc([N+](=O)[O-])cc1`, the compound was called inactive.

With `CCC(C)(NC(=O)c1cc(Cl)c(C)c(Cl)c1)C(=O)CCl` (stereo not given), the compound was classed as inactive.

As for `CCC(C)Nc1c([N+](=O)[O-])cc(C(C)(C)C)cc1[N+](=O)[O-]` (stereo not given), the compound was classed as inactive.

For the compound `COP(=S)(OC)Oc1ccc(SC)c(C)c1`, the result was inactive.

For the compound `CCC(C)(C)C(=O)OC1=C(c2ccc(Cl)cc2Cl)C(=O)OC12CCCCC2`, the call was inactive.

As to `CC1(c2ccc(Oc3ccccc3)cc2)OC(=O)N(Nc2ccccc2)C1=O` (stereo not given), the result was inactive.

On to `O=C1c2ccccc2C(=O)N1SC(Cl)(Cl)Cl`, for which the call was inactive.

Turning to `CCc1ccc(C(=O)NN(C(=O)c2cc(C)cc(C)c2)C(C)(C)C)cc1`, the compound was called inactive.

Turning to `CC(C)(C)C(O)/C(=C\c1ccc(Cl)cc1Cl)n1cncn1` (stereo not given), the result was inactive.

As for `CCOCN(C(=O)CCl)c1c(C)cccc1CC`, the outcome was inactive.

Consider `CNC(=O)Oc1ccccc1OC(C)C`, for which the compound was classed as inactive.

On to `Oc1ccc(Cl)cc1Cc1ccccc1`, for which the compound was called inactive.

As to `Oc1cc(Cl)ccc1Oc1ccc(Cl)cc1Cl`, the outcome was inactive.

With `O=C(NC(=O)c1c(F)cccc1F)Nc1ccc(OC(F)(F)C(F)OC(F)(F)F)c(Cl)c1` (stereo not given), the compound was called inactive.

With `N#CN`, the outcome was inactive.

Take `CCCN(CCC)c1c([N+](=O)[O-])cc(C(F)(F)F)cc1[N+](=O)[O-]`: the compound was called inactive.
